Shown are actives, neighbours in structure and some others; about 7.3% of the full set was active somewhere.
NPC1 promoter act: activates the NPC1 promoter; Huh7 NPC1 promoter luciferase reporter, 24 h; Potency, µM (titrated, usually from 9.22 µM), for inactives: at the highest dose activation, hits mostly activators; 320,000 tested, 2.4% active; note: % of control where 0% means no effect; nearly all actives have a fitted effect of over 60% in size
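Readout is luciferase luminescence, reflecting NPC1 promoter activation in stably transfected Huh7 cells after 24 h compound exposure at 37 °C in reduced-serum medium with 10% FBS.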
FLuc modulator: firefly luciferase modulation, counter-screen for miR-21 project | purified FLuc, Km substrates, luminescence inhibition | Potency, µM (highest dose often 57.5 µM), for the others: top-dose activity change, negative = inhibition, hits mostly inhibitors | 360,000 tested, 6.9% active | AID 588342;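 note: plate controls were vehicle for no effect and reference inhibitor for full effect; nearly all actives have a fitted effect of over 55% in size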
Target sequence (P08659 whole entry, looked up): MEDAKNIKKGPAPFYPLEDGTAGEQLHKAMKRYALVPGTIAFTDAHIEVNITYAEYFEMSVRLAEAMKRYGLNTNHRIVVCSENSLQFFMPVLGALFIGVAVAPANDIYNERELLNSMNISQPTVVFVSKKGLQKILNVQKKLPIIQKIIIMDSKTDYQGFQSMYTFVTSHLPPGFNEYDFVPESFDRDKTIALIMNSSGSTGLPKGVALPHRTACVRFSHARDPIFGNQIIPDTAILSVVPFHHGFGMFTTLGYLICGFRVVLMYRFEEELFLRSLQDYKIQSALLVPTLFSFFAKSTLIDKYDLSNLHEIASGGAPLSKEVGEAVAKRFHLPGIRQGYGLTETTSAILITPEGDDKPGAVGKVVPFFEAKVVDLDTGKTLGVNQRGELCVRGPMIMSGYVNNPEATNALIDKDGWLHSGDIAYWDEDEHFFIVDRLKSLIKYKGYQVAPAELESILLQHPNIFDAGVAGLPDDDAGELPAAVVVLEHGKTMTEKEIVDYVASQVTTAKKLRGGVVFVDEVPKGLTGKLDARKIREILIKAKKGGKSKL
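Biochemical qHTS of compounds, final roughly 60 µM downward over six points, against 10 nM purified firefly luciferase using Km concentrations of substrates (10 uM D-luciferin, 10 uM ATP) in Tris acetate pH 7.5 buffer; luminescence output.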
ELG1 genotox: inducers of genotoxicity in HEK293T ELG1-luciferase cells | HEK293T ELG1-luciferase reporter, luminescence, 16 h | Potency, µM (titrated, usually from 46 µM), for the others: at the top dose activity change, positive = activation, most hits filed as activators | 330,000 tested, 1.3% active; note: % of control where 0% means no effect; nearly all actives have a fitted effect of over 60% in size
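DMSO vehicle served as control against compound-treated ELG1-luciferase HEK293T cells; exposure lasted 16 hr at 37 °C and 5% CO2, followed by ONE-Glo luminescence detection after 30 min.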
SMN2 splice enh: SMN2 splice variant enhancement; HEK293 SMN2-luciferase splicing reporter, luminescence, 30-36 h; Potency, µM (top dose mostly 46.1 µM), without a hit: at the top dose activity change, positive = activation, most hits filed as activators; 210,000 tested, 2.8% active; AID 1458; note: % of control where 0% means no effect; nearly all actives have a fitted effect of over 55% in size
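HEK293 cells carry an SMN2 minigene-luciferase reporter in which exon 7 inclusion puts luciferase in frame. Cells were seeded at 2000 cells/well, attached for 10-12 hours, then exposed to compounds for 30-36 hours at 37C before ONE-Glo luminescence.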
Rab9 promoter act: activators of Rab9 promoter; Huh7 Rab9 promoter-luciferase reporter, luminescence, 24 h; Potency, µM (doses to about 9.22 µM), without a hit: top-dose activation, negative = inhibition, usual class: activators; 320,000 tested, 2.8% active; AID 485297; note: % of control where 0% means no effect; nearly all actives have a fitted effect of over 60% in size
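Cells were plated at 1500 per well in reduced-serum medium with 10% FBS and left 2 h. Compound in DMSO was then added for 24 h at 37 °C. Reporter signal was read by luminescence after 10 min with luciferase detection reagent.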
Luc counter: blocks Kinase-Glo luciferase, a counter-screen artifact. Kinase-Glo luciferase, ATP luminescence, 8 min. Potency, µM (top dose mostly 38.3 µM), without a hit: at the top dose activity change, negative = inhibition, actives largely listed as inhibitors. 200,000 tested, 0.28% active; note: % is set by controls: 0 for no effect and ±100 for the full control effect; nearly all actives have a fitted effect of over 60% in size
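Light output from Kinase-Glo luciferase with luciferin and 10 uM ATP in 50 mM imidazole pH 7.2, KCl, MgCl2, Tween 20, BSA; compound pin-delivered, 8-min ambient incubation, then luminescence read.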
An asterisk follows results filed as active; ? = inconclusive; · = no result given; [ ] = remark or other dose. Calls come from the whole dose curve; as a rule, active = well fitted curve in the direction sought with a large enough effect; inconclusive = small, poorly fitted or top-dose-only effect, or another doubt; inactive = no such curve, though single readings can be large; an effect the other way counts as inactive or inconclusive. Potency is the fitted concentration of half-maximal effect.

SMILES	NPC1 promoter act	FLuc modulator	ELG1 genotox	SMN2 splice enh	Rab9 promoter act	Luc counter
O=C(Nc1ccc(N2CCOCC2)c(Cl)c1)c1ccc([N+](=O)[O-])o1	27%	12µM*	?	?	?	-2%
Cc1cc(Cl)ccc1N=c1ssnc1Cl	0%	?	-23%	-23%	-1%	0%
COc1cccc2cc(C(=O)NCc3ccc(F)cc3)c(=N)oc12	0%	8.5µM*	6%	·	-2%	·
CCOc1ccc(CCNC(=O)Cn2ncc3c(=O)oc4ccc(C)cc4c32)cc1	·	0%	·	-15%	·	·
O=C(Nc1cccc(C(=O)O)c1)Nc1ccccc1Cl	0.5µM*	0.21µM*	-10%	13µM*	0.1µM*	-9%
CCOc1ccc(Nc2nc3ccccc3n3nnnc23)cc1	27%	?	?	14%	4.5µM*	0%
Cc1ccc(C(=O)CSc2cnc3ccccc3n2)cc1C	-3%	7.6µM*	9.2µM*	-73%	-1%	1%
CCN(CC)c1ccc(/C=N/Nc2nc3ccccc3[nH]2)c(O)c1	-30%	7.6µM*	?	-73%	-28%	14%
COc1ccc(NCc2cc3cc4c(cc3n(CC(=O)Nc3ccc(C)c(C)c3)c2=O)OCO4)cc1	·	-1%	·	·	·	·
CCCCNC(=O)CN1C(=O)c2cccc(N)c2C1=O	-4%	-3%	0%	4%	-2%	4%
COC(=O)c1sccc1NC(=O)Nc1ccccc1F	1%	13µM*	4%	·	-1%	13µM*
O=C(/C=C/NNC(=O)c1ccccc1)c1ccccc1	5%	?	?	1%	-1%	4%
COc1cccc(C(=O)Nc2ccc3c(c2)CCCN3C(=O)c2cccs2)c1OC	5%	9.5µM*	-5%	·	14%	·
Cc1ccc(NC(=O)c2c(C)cc(C)nc2SCC(=O)Nc2ccc(Br)cc2)cc1	·	-10%	·	·	·	·
Cc1ccc(/C=C2\SC(=S)N(CCCC(=O)Nc3ccccn3)C2=O)cc1	-27%	13µM*	-6%	-62%	-19%	4%
CCCCN(C)CCCNC(=O)c1cc(-c2cccnc2)nc2ccccc12	-3%	1%	0%	·	-2%	·
Clc1ccc(-n2nnc(-c3cccnc3Cl)n2)cc1Cl	1µM*	1.3µM*	10µM*	·	1.1µM*	·
C1CCC[C@H]2CCCN3CC[C@H](CCCCCC[C@@H]4CCCN5CC[C@H](CC1)OC45)OC23	·	·	·	9%	·	·
CCOC(=O)C1CCN(C(=O)c2cc3cc4cc(OC)ccc4nc3o2)CC1	?	?	9%	11µM*	3.2µM*	4%
Cc1cc(C)cc(NC(=O)Cc2noc3ccccc23)c1	·	-17%	·	·	·	·
CC(C)(C)NC(=O)CSc1nc(-c2ccc(F)cc2)cs1	3.5µM*	6.7µM*	?	14µM*	2µM*	-5%
CC1CCN(c2nc3ccc(C(=O)NCc4ccc(Cl)cc4)cc3s2)CC1	·	11µM*	·	-57%	·	·
O=C(Nc1cccc(Cl)c1)Nc1ccc(Cl)cn1	22%	-11%	11%	8%	26%	-3%
CN(C)CCSCCO	·	·	·	-8%[9.22 µM]	·	-2%[7.66 µM]
CC1CCCCN1Cc1c(O)ccc2c(=O)c(-c3ccccc3Cl)c(C(F)(F)F)oc12 (stereo unspecified)	·	-3%	·	-13%	·	·
SMILES	NPC1 promoter act	FLuc modulator	ELG1 genotox	SMN2 splice enh	Rab9 promoter act	Luc counter
CCC(C)NC(=O)c1cc(-c2cccc(OC)c2)on1 (stereo unspecified)	·	13µM*	·	11µM*	·	·
Cc1ccc(CN(CC(=O)NC2CCCC2)C(=O)CSc2nnc(COc3ccccc3)o2)cc1	-9%	-2%	7%	1%	-1%	-1%
Cc1ccc(-c2cc(C(F)(F)F)n3nc(-c4cccc(Br)c4)cc3n2)cc1	·	-3%	·	-7%	·	·
CC(=C\c1ccco1)/C=C1/SC(=S)N(CC(=O)O)C1=O	2%	17µM*	4%	·	16%	·
CCc1ccc(-n2c(=O)c3sc4ccccc4c3n(CC(=O)N3CCCC3)c2=O)cc1	·	2%	·	18%	·	·
O=C(Nc1ccccc1F)C(=O)Nc1cccc2ccccc12	?	?	?	·	2.8µM*	·
CC1CCC(NC(=O)c2ccc(NC(=O)CC3SC(N4CCCC4)=NC3=O)cc2)CC1 (stereo unspecified)	2.5µM*	?	19%	·	2.2µM*	·
COc1ccc(/C=C2\NC(=S)N(CC3CCCO3)C2=O)c(OC)c1 (stereo unspecified)	3%	15µM*	-1%	-18%	?	6%
CCn1c(C)nc2cc(C(=O)NNC(=S)Nc3ccc(Cl)cc3)ccc21	8%	?	3%	·	15%	·
COc1ccc(-n2c(SCC(=O)NCc3ccccc3)nc3c([nH]c4ccccc43)c2=O)cc1	·	-1%	·	·	·	·
COc1ccccc1CNC(=O)c1ccc2c(c1)nc(C)n2-c1cccc(C)c1	·	-14%	·	·	·	·
O=C1NN(c2ccccc2)C(=O)/C1=C\c1ccccc1	-1%	17µM*	8%	·	-2%	·
Cc1cc(C)n2ncc(/C(N)=N/OC(=O)Nc3ccc(Cl)cc3)c2n1	-1%	?	-6%	·	-3%	·
CC(=O)Nc1ccccc1C(=O)C(=O)Nc1cccc(C(=O)NC2CC2)c1	?	-11%	13%	0%[1.84 µM]	2.8µM*	5%
CC(=O)Nc1ccc(/C=C/C(=O)c2ccc3c(c2)OCCO3)cc1	-1%	6.7µM*	17%	·	8%	·
CNc1ncc(C(=O)c2ccc(Br)cc2)s1	2.8µM*	12µM*	?	16µM*	2µM*	0%
Cc1cc(O)cc(O)c1C(=O)OC1(C)C(=O)C=C2C=C(/C=C/C(=O)O)OC=C2C1=O (stereo unspecified)	·	·	·	15%	·	0%
COC(=O)c1cc(C(=O)c2ccc(C(C)(C)C)cc2)c[nH]1	13%	19µM*	?	15%	28%	-1%
O=C(Nc1cccc([N+](=O)[O-])c1)ONC1=NCCCCC1	0%	15µM*	-1%	·	-3%	·
COc1cc(/C=C/c2nc3ccccc3s2)cc(OC)c1O	7%	19µM*	18µM*	24%	?	-4%
O=C(Nc1c(C(=O)Nc2ccc(F)cc2)oc2ccccc12)c1cc2ccccc2o1	·	2.7µM*	·	2%	·	·
CCOC(=O)c1cccc(Nc2c3c(nc4ccccc24)CCC3)c1	·	-12%	·	-81%	·	·
CC(/C=C/c1ccc(C)o1)=C\C(=O)O	-11%	-4%	3%	-4%	1%	5%
CC(C)(C)c1csc(N/N=C/c2ccc(O)cc2)n1	29%	21µM*	?	·	?	·

Screening data deposited in PubChem BioAssay by National Center for Advancing Translational Sciences (NCATS).
